# Laboratory results taken from PubChem BioAssay AID651815 (National Center for Advancing Translational Sciences (NCATS), 2012).
# The campaign covered roughly 2,100 compounds. About 1,100 (52%) were called active. Inconclusive results (about 29%) are left out. Calls come from the whole dose curve; as a rule, active = well fitted inhibition curve with a large enough effect; inconclusive = small, poorly fitted or top-dose-only effect; inactive = no such curve, though single readings can be large or run the other way. The set was probably picked from earlier hits. Some of the results follow.
# Biological target: DNA dC->dU-editing enzyme APOBEC-3F (Homo sapiens) (UniProt Q8IUX4)
# Assay: qHTS for inhibitors of Vif-A3F interactions: Cherry picks counterscreen; note: nearly all actives have a fitted effect of over 65% in size
# Conditions: HeLa A3F-eYFP/Vif cells, eYFP fluorescence, 24 h; series mostly up to 46.1 µM
# Procedure, shortened: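 HeLa cells stably expressing A3F-eYFP and Vif, cultured overnight, then treated 24 h at 37 degrees C with compounds at several concentrations; yellow fluorescence (488 nm Ex/500-530 nm Em) imaged on Acumen; MG132 positive control.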
# Potency is the fitted concentration of half-maximal effect.
# Sequence of DNA dC->dU-editing enzyme APOBEC-3F (Homo sapiens) (Q8IUX4 whole entry, looked up): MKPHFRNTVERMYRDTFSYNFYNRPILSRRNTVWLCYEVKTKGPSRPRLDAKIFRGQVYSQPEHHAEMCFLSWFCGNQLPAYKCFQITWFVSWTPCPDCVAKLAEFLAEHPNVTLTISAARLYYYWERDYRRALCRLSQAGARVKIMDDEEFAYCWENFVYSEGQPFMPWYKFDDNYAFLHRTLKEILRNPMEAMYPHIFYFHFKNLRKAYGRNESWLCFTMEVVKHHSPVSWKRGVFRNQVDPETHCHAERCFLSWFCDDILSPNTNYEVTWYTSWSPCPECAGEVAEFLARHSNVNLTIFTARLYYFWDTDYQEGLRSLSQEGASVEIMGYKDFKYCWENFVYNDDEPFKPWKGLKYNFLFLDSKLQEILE
row,Structure (SMILES),Potency
1,CC(C)CN(CC(C)C)c1ccc(/C=C/c2ccnc3ccccc23)cc1,20.6 µM (active)
2,COc1ccc(/C=N/NC(=O)c2cccnc2)cc1COc1ccc(NC(C)=O)cc1,12.5 µM (active)
3,COc1ccc(/C=N/NC(=O)c2cc3c(OC)ccc(OC)c3[nH]2)cc1O,4.44 µM (active)
4,COc1ccc(NC(=S)Nc2ncccc2C)c(OC)c1,inactive
5,COc1cc2c3nnc(-c4ccc(F)cc4)c-3cn(Cc3ccc(C)cc3)c2cc1OC,15.8 µM (active)
6,COC(=O)c1cccc(NS(=O)(=O)c2ccc(OC)cc2)c1C,3.53 µM (active)
7,CCCn1c(CN2CCN(C(=O)OCC)CC2)nc2cc(NC(=O)C(C)C)ccc21,12.5 µM (active)
8,N#CC1=C(N)C(C#N)(C#N)[C@H](c2c(F)cccc2F)[C@H]2CC3(CC=C12)OCCO3,16.4 µM (active)
9,CCOC(=O)c1c(Nc2ccc(Cl)cc2)sc(/C=C2\C=Nc3ccccc32)c1O,14.6 µM (active)
10,COc1ccc(OC)c(NC(=O)Cn2c(=O)n(-c3ccc(Cl)cc3)c(=O)c3c(C)c(C)sc32)c1,5.8 µM (active)
11,Cc1c(NC(=O)c2csc3c2CCCC3)c(=O)n(-c2ccccc2)n1C,inactive
12,O=C(OCCC12CC3CC(CC(C3)C1)C2)c1ccc(NCc2cc(O)ccc2O)cc1,15.8 µM (active)
13,CCn1c(/C=C/c2ccc([N+](=O)[O-])o2)nc2ccccc2c1=O,11.6 µM (active)
14,N#Cc1ccc(-c2cccnc2)nc1SCC(=O)c1ccccc1,2.91 µM (active)
15,COc1cccc2sc(Nc3nc(-c4cc5ccccc5oc4=O)cs3)nc12,3.14 µM (active)
16,Cc1cccc(N=C2NC(=O)/C(=C/c3cccn3C)S2)c1,inactive
17,CO/N=C\CC(=O)Nc1ccc(Cl)c(Cl)c1,9.94 µM (active)
18,CC(C)(C)n1ncc2c(=O)n(CC(=O)NCc3ccc(F)cc3)cnc21,14 µM (active)
19,O=C(NC(=S)Nc1ccc(-c2ccccc2)cc1)c1ccccc1,inactive
20,CCC(=O)Nc1ccccc1-c1nc2ccccc2n(C(C)C(=O)Nc2ccc(OC)cc2)c1=O (stereo unspecified),16.4 µM (active)
21,COc1ccccc1CCC(=O)Nc1ccc2c(c1)c(=O)n(C)n2-c1cccs1,3.14 µM (active)
22,C/C(=N\NC(=O)C(C)n1nc(C)c([N+](=O)[O-])c1C)c1ccccc1O (stereo unspecified),inactive
23,COc1ccc(-c2cnc3c(NC=O)cc(-c4ccccc4)cn23)cc1OC,1.77 µM (active)
24,CC(C)CN(CC(C)C)S(=O)(=O)c1ccc(C(=O)Nc2sc3c(c2C(N)=O)CCN(C(C)C)C3)cc1,20.6 µM (active)

row,Structure (SMILES),Potency
1,Oc1cccc(Nc2nc(O)c(/C=C3\C=Nc4ccccc43)s2)c1,20.6 µM (active)
2,CCOC(=O)c1cc(-c2ccccc2C)n(CC2CC(c3ccc(OC)cc3)=NO2)n1 (stereo unspecified),inactive
3,O=[N+]([O-])c1ccc(N/N=C/c2c[nH]c3ccccc23)cc1,16.4 µM (active)
4,COc1ccc(OC)c(-c2cc(-c3cccnc3)nc(N)c2C#N)c1,3.53 µM (active)
5,O=C1NC(=Nc2ccccc2Cl)S/C1=C\c1cc([N+](=O)[O-])ccc1O,inactive
6,Cc1cccc(C)c1NC(=S)NC(C)CCc1ccccc1 (stereo unspecified),inactive
7,N#CC1=C(N)Oc2cc(N)ccc2C1C1CC=CCC1 (stereo unspecified),5.59 µM (active)
8,CC1(C(=O)NCc2ccccc2)Cc2c(-c3ccc(C(N)=O)cc3)ccnc2O1 (stereo unspecified),7.9 µM (active)
9,C1=Cc2ccccc2/C1=C\c1cc2c3c(c1)CCCN3CCC2,16.4 µM (active)
10,CCCNc1c(F)c(F)c2c(C)c3ccccc3nc2c1F,15.8 µM (active)
11,COc1ccc(OC)c(NS(=O)(=O)c2ccc(Cl)s2)c1,11.2 µM (active)
12,CCCN(CCC)c1ccc(/C=C/c2ccnc3ccccc23)cc1,20.6 µM (active)
13,COc1cc(/C=C(/C#N)c2nc3ccccc3[nH]2)ccc1OCC(=O)Nc1ccccc1C(C)C,13 µM (active)
14,O=[N+]([O-])c1cc(Cl)c2cccnc2c1O,inactive
15,Nc1nn(-c2ccccc2)c(N)c1N=Nc1ccccc1,2.23 µM (active)
16,Cc1cc(C)cc(NC(=O)Cn2cc(C(=O)C3CCCCC3)c3ccccc32)c1,16.4 µM (active)
17,CCC(=O)OCc1cnc(C)c2oc(=O)c(C(=O)Nc3ccccc3C(F)(F)F)cc12,inactive
18,CCN(CC)c1cc(C)c(/C=C/c2ccnc3ccccc23)cc1C,20.6 µM (active)
19,CSc1nc2ccccc2cc1/C=C(\C#N)c1cccc(C)c1,11.2 µM (active)
20,CCOC(=O)c1ccc(N=Nc2c(C)c(C#N)c(O)[nH]c2=O)cc1,inactive
21,Cc1cc(NC(=O)NC(=O)c2ccccc2NC(=O)C(C)N)ccc1Oc1ncc(Br)cn1 (stereo unspecified),3.14 µM (active)
22,CCN1/C(=C\C=C(C(C)=O)C(C)=O)Sc2ccccc21,14.6 µM (active)
23,COc1ccc(NC(=O)/C(C#N)=C/C=C/c2ccco2)cc1,6.27 µM (active)
24,CCN(CC)c1ccc(/C=N/NC(=S)NC)c(O)c1,inactive

row,Structure (SMILES),Potency
1,CCCC1=Nc2cc(C(=O)NCc3ccco3)ccc2Sc2ccccc21,1.98 µM (active)
2,COc1cccc(C(=O)c2sc3nc(-c4ccccc4)cc(C(F)(F)F)c3c2N)c1,2.06 µM (active)
3,CC(=O)c1cccc(-c2ccnc3c2CC(C(=O)NCc2ccco2)O3)c1 (stereo unspecified),1.98 µM (active)
4,O=C1N/C(=C\c2ccccc2)c2ccccc21,1.58 µM (active)
5,COc1ccc2nc3ccccc3nc2c1NC(=O)c1ccc(Br)cc1,16.4 µM (active)
6,O=C1c2cccc3c(N4CCCCC4)ccc(c23)C(=O)N1c1ccccc1O,inactive
7,COc1cc(OC)c(/C=C/c2ccnc3ccccc23)c(OC)c1,5.8 µM (active)
8,CCNc1ccc(Br)cc(C(=O)/C=C/c2ccc3c(c2)OCO3)c1=O,18.4 µM (active)
9,O=C(c1[nH]c(C(F)(F)F)nc1-c1ccccc1)N1CCN(c2ccccc2)CC1,2.23 µM (active)
10,CCOc1ccc(N/C=C/C(=O)c2cc(OC)c(OC)c(OC)c2)cc1,15.8 µM (active)
11,COc1ccc2c(n1)Sc1nc3ccccc3nc1N2,3.26 µM (active)
12,COc1cc(C2C(C#N)=C(N)Oc3cc(O)ccc32)cc2c1OCO2 (stereo unspecified),15.8 µM (active)
13,Cn1ncc(N=Cc2c(O)ccc3ccccc23)c1C(=O)Nc1cccc(Cl)c1,14.6 µM (active)
14,Cc1ccc(Cn2c(SCc3ccc(C(=O)NC4CCCC4)cc3)nc3ccncc32)cc1,inactive
15,N#C/C(=C/c1cccs1)c1ccccn1,15.8 µM (active)
16,COc1ccc(-n2c(O)c(/C=N/NS(=O)(=O)c3cc(C)ccc3C)c3ccccc3c2=O)cc1OC,13 µM (active)
17,Clc1ccsc1-c1csc(-c2cccnc2)n1,15.8 µM (active)
18,Cc1csc(NC(=O)CCC(=O)N(CC(=O)NC2CCCC2)Cc2ccccc2)n1,inactive
19,N#Cc1c(C(F)(F)F)cc(-c2cccs2)nc1SCC(=O)Nc1cccc(Cl)c1,inactive
20,Cc1ccc(S(=O)(=O)Nc2cc(Cl)c(O)c3ncccc23)cc1,inactive
21,Cc1ccc(NC(=O)/C(C#N)=C\c2ccc(-c3ccc(Cl)cc3)o2)c(C)c1,13 µM (active)
22,CC(=O)Nc1cccc(-c2ccnc3c2CC(C)(C(=O)NCc2ccccc2)O3)c1 (stereo unspecified),2.8 µM (active)
23,N#CC1=C(N)C(C#N)(C#N)[C@H](c2ccoc2)[C@H]2CN(Cc3ccccc3)CC=C12,4.98 µM (active)
24,CCOc1ccc(C(=O)COC(=O)Cc2n[nH]c(=O)c3ccccc23)cc1,4.44 µM (active)

row,Structure (SMILES),Potency
1,CC1CCN(c2ccc3c(c2)S(=O)(=O)c2cccc(C(=O)NCc4cccc(F)c4)c2C3=O)CC1,14 µM (active)
2,Cc1cccc(C(=O)NC(=S)N2CCc3ccccc3C2)c1,inactive
3,CCc1ccc2nc(SCC(=O)N3CC(=O)Nc4ccccc43)c(C#N)cc2c1,14 µM (active)
4,CCc1cccc2cc3c(N)c(C(=O)Nc4ccc(S(=O)(=O)N5CCCC5)cc4)sc3nc12,6.27 µM (active)
5,Cn1c(=S)c2[nH]c(SCCN3CCCC3)nc2n(C)c1=O,inactive
6,COc1ccc(N=Cc2sc(O)c3ccccc23)cc1,15.8 µM (active)
7,CC1(C(=O)NCc2ccco2)Cc2c(-c3cccc(C(N)=O)c3)ccnc2O1 (stereo unspecified),14 µM (active)
8,COc1cc(/C=C2/SC(=S)N(Cc3ccccc3)C2=O)cc(Cl)c1O,3.96 µM (active)
9,COc1cc(C2Oc3ccccc3C=C2[N+](=O)[O-])cc(OC)c1OC (stereo unspecified),15.8 µM (active)
10,O=C(NCc1cccs1)C1CCN(c2ccc(S(=O)(=O)N3CCOCC3)cc2Cl)CC1,2.8 µM (active)
11,O=C(O)c1cccc(-c2ccc(/C=N/Nc3ccc([N+](=O)[O-])cc3)o2)c1,18.4 µM (active)
12,CN(C)c1ccc(/C=C/c2nccc3ccccc23)cc1,20.6 µM (active)
13,N#C/C(=C\c1ccc(-c2ccc(F)cc2F)o1)c1nc2ccccc2[nH]1,20.6 µM (active)
14,Nc1ccccc1C=C1Cc2ccccc2C1=O,16.4 µM (active)
15,CCN(C)c1ccc(/C=C/c2ccnc3ccccc23)cc1,23.1 µM (active)
16,N#CCSc1ccccc1NC(=O)COc1ccc(-c2nnco2)cc1,17.7 µM (active)
17,CCN(CC)C(=O)c1sc2nc(-c3cccs3)cc(-c3ccc(Cl)cc3)c2c1N,14 µM (active)
18,CN(C)c1ccc(/C=C/C=C/c2ccnc3ccccc23)cc1,3.66 µM (active)
19,Cc1ccc(NC(=O)Cc2ccc(-n3cccc3)cc2)c(C)c1,inactive
20,CCN(CC)c1ccc2cc(-c3nc4sc5c(c4c(=O)[nH]3)CCC(C(C)(C)C)C5)c(=O)oc2c1 (stereo unspecified),inactive
21,COCc1cc(C)nc(SCC(=O)Nc2ccc3[nH]c(=O)[nH]c3c2)c1C#N,inactive
22,CC(=O)Nc1cccc(-c2ccnc3c2CC(C(=O)Nc2ccc4c(c2)OCO4)O3)c1 (stereo unspecified),4.44 µM (active)
23,CCN(CC)c1ccc2cc(-c3nc(-c4ccc(Cl)cc4Cl)cs3)c(=O)oc2c1,inactive
24,O=C1/C(=C/c2ccc(N3CCCC3)cc2)NC(=S)N1C1CC1,14.6 µM (active)
